Assay outcomes deposited in PubChem BioAssay by National Center for Advancing Translational Sciences (NCATS).
An excerpt weighted towards active compounds, which were near 12% of everything screened.
G9a inh: blocks human histone lysine methyltransferase G9a; Q96KQ7; 350,000 tested, 8.8% active; Potency, µM (highest dose often 102 µM), for inactives: at the top dose activity, negative = inhibition, hits mostly inhibitors; G9a H3K9 monomethylation, AlphaScreen, 2 h; note: % is set by controls: 0 for no effect and ±100 for the full control effect; nearly all actives have a fitted effect of over 75% in size
Target sequence (Q96KQ7 913-1193 limits assumed): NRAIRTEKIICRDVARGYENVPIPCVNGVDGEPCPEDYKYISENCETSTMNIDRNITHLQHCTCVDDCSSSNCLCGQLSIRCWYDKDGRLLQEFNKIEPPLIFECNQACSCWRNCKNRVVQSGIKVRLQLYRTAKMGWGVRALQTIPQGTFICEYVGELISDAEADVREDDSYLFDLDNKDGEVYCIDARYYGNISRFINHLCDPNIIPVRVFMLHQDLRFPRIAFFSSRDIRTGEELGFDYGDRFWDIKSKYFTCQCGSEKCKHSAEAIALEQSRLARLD
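Chemiluminescent proximity detection of H3K9 monomethylation, read after 10 min bead incubation in the dark. Reaction: 20 nM G9a, 500 nM biotin-H3K9 peptide, 20 uM SAM cofactor, 2 h, room temperature, following 15 min enzyme-compound preincubation.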
PLK1 PBD block: inhibitors of human PLK1 polo-box domain binding | P53350 | Plk1 PBD binding of FITC phosphopeptide, fluorescence polarization | Potency, µM, for the others: max response, negative = inhibition, most hits filed as inhibitors | 360,000 tested, 2.8% active; note: series mostly up to about 57 µM; % is set by controls: 0 for no effect and ±100 for the full control effect; nearly all actives have a fitted effect of over 65% in size
Sfp inh: inhibitors of Bacillus subtilis Sfp phosphopantetheinyl transferase | Potency, µM, without a hit: largest response in the series, negative = inhibition, actives largely listed as inhibitors | Biochemical Sfp PPTase activity, qHTS | 310,000 tested, 3.5% active | AID 1490;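 note: the enzyme is Sfp with the accession as filed and its product quenches rhodamine fluorescence; 0% = enzyme reaction without inhibitor and -100% = no enzyme wells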
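Compounds were incubated with enzyme (final 15 nM) for 15 min at room temperature before substrate addition started the reaction. Fluorescence at 525 nm excitation, 598 nm emission was recorded immediately and after 30 minutes.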
JMJD2A Tudor: inhibitors of human JMJD2A Tudor domain | AlphaScreen JMJD2A-Tudor / H3K4me3 peptide binding | Potency, µM (top dose mostly 114 µM), for inactives: at the highest dose activity change, negative = inhibition, hits mostly inhibitors | 390,000 tested, 4.4% active | AID 504339; note: % is set by controls: 0 for no effect and ±100 for the full control effect; nearly all actives have a fitted effect of over 50% in size
BAZ2B inh: BAZ2B (human) inhibition | Q9UIF8 | AlphaScreen BAZ2B-H3K14Ac peptide displacement | Potency, µM (doses to about 114 µM), for inactives: top-dose activity change, negative = inhibition, actives largely listed as inhibitors | 360,000 tested, 4.4% active; note: % is set by controls: 0 for no effect and ±100 for the full control effect; nearly all actives have a fitted effect of over 60% in size
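BAZ2B (50 nM) with biotin-H3(5-23)K14Ac peptide (50 nM) in PBS pH 7.4, 0.01% Tween-20, preformed 30 min, then compound 30 min at room temperature; top concentration 110uM. AlphaScreen streptavidin donor/nickel chelate acceptor beads (10 ug/mL final), 20 min dark, signal read.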
HP1b chromo inh: blocks HP1-beta chromodomain binding to methylated histone tails; AID 540317; P83916; Potency, µM (doses to about 114 µM), inactives show top-dose activity change, negative = inhibition, usual class: inhibitors; AlphaScreen HP1-beta / biotin-H3K9me3 peptide binding; 390,000 tested, 0.56% active; note: nearly all actives have a fitted effect of over 70% in size
Target sequence (P83916 whole entry, looked up): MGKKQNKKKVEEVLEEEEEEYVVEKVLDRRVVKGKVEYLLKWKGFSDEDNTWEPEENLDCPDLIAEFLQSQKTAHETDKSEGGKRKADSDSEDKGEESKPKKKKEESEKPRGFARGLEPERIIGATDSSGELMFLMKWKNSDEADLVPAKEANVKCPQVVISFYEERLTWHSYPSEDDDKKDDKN
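HP1-beta protein (50 nM final) preincubated 30 min at room temperature with biotinylated H3(1-18)K9me3 peptide (50 nM) in PBS pH 7.4, 0.01% Tween-20, then compound added for 30 min. AlphaScreen streptavidin donor/nickel chelate acceptor beads (10 ug/mL final), 30 min dark, luminescence read.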
Numbers without * were called inactive; [ ] = remark or other dose. Calls come from the whole dose curve; as a rule, active = well fitted curve in the direction sought with a large enough effect; inconclusive = small, poorly fitted or top-dose-only effect, or another doubt; inactive = no such curve, though single readings can be large; an effect the other way counts as inactive or inconclusive. Potency is the fitted concentration of half-maximal effect.

`CCN(CC)S(=O)(=O)c1cccc(C(=O)Nc2ccc(S(=O)(=O)NC3=NCCCCC3)cc2)c1` gave G9a inh 16µM*, PLK1 PBD block -7%, JMJD2A Tudor -17%, BAZ2B inh 1% and HP1b chromo inh 3%.
`Cn1c(=O)c2cc(S(=O)(=O)NC(Cc3ccccc3)C(=O)Nc3ccc(F)cc3)ccc2n(C)c1=O` (centres undefined) gave G9a inh -18%[59 µM], JMJD2A Tudor -20%, BAZ2B inh inconclusive and HP1b chromo inh 11%.
COC(=O)c1c(NC(C)=O)sc(Cc2ccccc2)c1C was read as G9a inh 20%, PLK1 PBD block -10%, Sfp inh -19%, JMJD2A Tudor 8%, BAZ2B inh 0% and HP1b chromo inh 32%.
`Oc1ccc([C@@H]2CNCCc3c2cc(O)c(O)c3Cl)cc1` gave Sfp inh 56µM*.
`FC(F)(F)c1ccccc1Nc1nccs1` gave G9a inh inconclusive, PLK1 PBD block -11%, Sfp inh -13%, JMJD2A Tudor 50µM*, BAZ2B inh -2% and HP1b chromo inh 57%.
`CC(NC(=O)CCCCCCN1C(=O)c2ccccc2C1=O)c1ccc2c(c1)CCCC2` (centres undefined) gave G9a inh 32%[59 µM], PLK1 PBD block 3%, Sfp inh 9%, JMJD2A Tudor 3%, BAZ2B inh -2% and HP1b chromo inh 48%.
CCc1ccc(CNC(=O)c2c(C)oc3ncn(CC(C)C)c(=O)c23)cc1 was read as G9a inh -7%[59 µM], JMJD2A Tudor 3%, BAZ2B inh 7%[57.1 µM] and HP1b chromo inh 37%.
O=C(Nc1ccccc1)N(Cc1cccs1)c1ccc(Cl)cc1 was read as G9a inh -17%[59 µM], JMJD2A Tudor 8%, BAZ2B inh -5% and HP1b chromo inh 63%.
CC(C)(C)OC(=O)NC1CCN(S(=O)(=O)c2ccc3c(c2)OCCO3)CC1 was read as PLK1 PBD block -24%, Sfp inh 4%, JMJD2A Tudor -23%, BAZ2B inh -5% and HP1b chromo inh 3%.
Screening Cc1ccc(CN2C(=O)N/C(=C\c3cccn3-c3cccc(C(=O)O)c3)C2=O)cc1 returned G9a inh 16µM*, PLK1 PBD block inconclusive, Sfp inh 50µM*, JMJD2A Tudor 45µM*, BAZ2B inh 35µM* and HP1b chromo inh inconclusive.
Screening CC(C)[C@H](Nc1ccc(C(F)(F)F)cc1[N+](=O)[O-])C(=O)O returned PLK1 PBD block -11%, Sfp inh 36%, JMJD2A Tudor -22%, BAZ2B inh -9% and HP1b chromo inh 22%.
CC(=O)c1c(C)[nH]c(C(=O)OCC(=O)Nc2cc(Cl)ccc2[N+](=O)[O-])c1C was read as G9a inh 50µM*, PLK1 PBD block 2%, Sfp inh -4%, JMJD2A Tudor -15%, BAZ2B inh inconclusive and HP1b chromo inh 15%.
`Cc1ccc(C(=O)c2c3ccc([N+](=O)[O-])cc3[n+]([O-])n2CCC(N)=O)cc1` gave G9a inh 50µM*, PLK1 PBD block -9%, Sfp inh 11%, JMJD2A Tudor -31%, BAZ2B inh inconclusive and HP1b chromo inh 12%.
CCOC(=O)c1c(C)sc(-c2c(-c3cc(C)ccc3C)[nH]c3c2c(=O)[nH]c(=O)n3C)c1O was read as G9a inh inconclusive, JMJD2A Tudor -27%, BAZ2B inh 50µM* and HP1b chromo inh 10%.
For COc1cc(NC(=O)Nc2cccc(Cl)c2)c(OC)cc1NC(=O)CN1CCCCC1 the results were G9a inh 13µM*, PLK1 PBD block 3%, Sfp inh 4%, JMJD2A Tudor 45µM*, BAZ2B inh 40µM* and HP1b chromo inh inconclusive.
COc1ccccc1NC(=O)CCn1cnc2ccccc2c1=O was read as G9a inh 9%[12.7 µM], JMJD2A Tudor 5µM*, BAZ2B inh inconclusive and HP1b chromo inh inconclusive.
Screening Cc1nc2ccc(NC(=O)COc3ccccc3C)cc2s1 returned G9a inh 45µM*, PLK1 PBD block 1%, Sfp inh 32µM*, JMJD2A Tudor -18%, BAZ2B inh 5% and HP1b chromo inh 29%.
For S=C(Nc1ccccc1)Nc1ccccc1C#Cc1ccccc1 the results were Sfp inh 1%.
CC(C)C[C@H](NC(=O)c1[nH]cnc1C(=O)N[C@@H](C)c1ccccc1)C(=O)OCc1ccccc1 was read as G9a inh 19%[12.7 µM], PLK1 PBD block -2%, Sfp inh 29%, JMJD2A Tudor -35%, BAZ2B inh 3% and HP1b chromo inh 33%.
Screening Cc1cccc(-n2nnc(-c3nc(-c4cccs4)no3)c2N)c1 returned G9a inh 3%[59 µM], JMJD2A Tudor -21%, BAZ2B inh -3% and HP1b chromo inh 1%.
Screening O/N=C/c1ccc2ccccc2n1 returned PLK1 PBD block -8%, Sfp inh -10%, JMJD2A Tudor -8%, BAZ2B inh -7% and HP1b chromo inh -1%.
For CCN1/C(=C2\C(=O)N(C)C(=S)N2C)C=Cc2cc(OC)ccc21 the results were G9a inh 7.9µM*, PLK1 PBD block -10%, Sfp inh 50µM*, JMJD2A Tudor inconclusive, BAZ2B inh 56µM* and HP1b chromo inh inconclusive.
Screening COc1ccc(C(=O)CSc2nnc(CNC(=O)c3ccc(OC)c(OC)c3)n2C)cc1 returned G9a inh -4%[12.7 µM], PLK1 PBD block -2%, Sfp inh -15%, JMJD2A Tudor 45µM*, BAZ2B inh 7% and HP1b chromo inh -8%.
`CCCC1N=C2c3ccccc3N=C(SCC(=O)NCCc3ccc(Cl)cc3)N2C1=O` (centres undefined) gave G9a inh -4%[12.7 µM], JMJD2A Tudor -4%, BAZ2B inh -12% and HP1b chromo inh 26%.
For O=c1cc2c(n[nH]1)-c1ccccc1CC2 the results were G9a inh 1%, PLK1 PBD block 5%, Sfp inh 15%, JMJD2A Tudor 6%, BAZ2B inh 4% and HP1b chromo inh 23%.
For CC(OC(=O)c1ccc(Cl)nc1)C(=O)Nc1ccc2c(c1)OCO2 (centres undefined) the results were G9a inh -11%[12.7 µM], PLK1 PBD block -7%, JMJD2A Tudor -25%, BAZ2B inh -30% and HP1b chromo inh 22%.
